We go through 67 compounds from PubChem BioAssay AID2546 (National Center for Advancing Translational Sciences (NCATS), 2010).

Among all 310,000 compounds or so, about 11,000 (3.5%) were called active. Another 8% or so got no clear call; they are omitted. The sample as a whole holds a higher share of actives than the screen did. A number with no mark means an inactive call. The call rests on the fitted dose curve; in most records, active means well fitted inhibition curve with a large enough effect; inconclusive means small, poorly fitted or top-dose-only effect, or effect the other way; inactive means flat fitted curve, though single readings scatter.
On the % scale 0 is the no-effect control and ±100 the full control effect; potency means the concentration at half of the fitted maximal effect.

The experiment can be described thus: VP16 counterscreen qHTS for inhibitors of ROR gamma transcriptional activity.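 Further: Gal4-VP16 expression switched on by copper sulfate through the metallothionein promoter; nearly all actives have a fitted effect of over 50% in size.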 Particulars: Drosophila S2 Gal4-VP16 UAS-luciferase, luminescence, 20 h; series mostly up to 53.6 µM; activity, negative = inhibition: at the top concentration.
Regarding `S=C(Nc1cccc(Cl)c1)Nc1ccc2cn[nH]c2c1`, the “activity, negative = inhibition” value was -2.76%.

For `COc1ccc(Cc2nnc(NC(=O)c3ccc(OC)cc3OC)s2)cc1`, the “activity, negative = inhibition” value is 25.6%.

Consider `COC(=O)c1c(NC(=O)COc2ccc(Cl)cc2Cl)sc2c1CC(C)(C)NC2(C)C`, for which the Potency is 22.4 µM (active).

For the compound `Cc1cc(Nc2ccc(Cl)cc2)nc(N2CCOCC2)n1`, the “activity, negative = inhibition” value is 1.48%.

Consider `Cc1cc2oc(=O)cc(CN(C)Cc3ccc(OC(F)F)cc3)c2cc1Cl`, for which the “activity, negative = inhibition” value is -9.54%.

`COc1cc(OC)c(C(=O)NCc2ccc3c(c2)OCO3)cc1OC`: the “activity, negative = inhibition” value was 15.5%.

In the case of `S=C(NNC(=S)NC1CC2CCC1C2)NC1CC2C=CC1C2` (configuration not stated), the “activity, negative = inhibition” value was -2.56%.

On to `S=c1[nH]nc(-c2cccnc2)n1/N=C/C(Cl)=C\c1ccccc1`, for which the Potency was 7.08 µM (active).

`CCN1CCN(c2ccc(NC(=O)c3cnccn3)cc2)CC1`: the “activity, negative = inhibition” value was -0.768%.

In the case of `COc1ccc(Sc2nc(-c3ccccc3)ncc2OC)cc1`, the “activity, negative = inhibition” value is 4.2%.

As for `COc1ccc(NC(=O)N2CCC(Cc3ccccc3)CC2)cc1`, the “activity, negative = inhibition” value was 4.74%.

Consider `Cc1cc(C)nc(N/N=C/c2ccncc2)n1`, for which the “activity, negative = inhibition” value was -5.52%.

Turning to `CC1=C(C(N)=O)C(c2ccc(Br)cc2)n2ncnc2N1` (configuration not stated), the “activity, negative = inhibition” value was 12.9%.

As for `CCC(=O)N(CCc1ccccc1)Cc1cc2cc(C)ccc2[nH]c1=O`, the “activity, negative = inhibition” value was -0.886%.

Take `Nc1nc(CC(=O)CSc2ccc(Cl)cc2)nc(Nc2ccc(F)cc2)n1`: the Potency is 12.6 µM (active).

With `CCc1cccc(C)c1N1C(=O)CN(Cc2ccccc2)C1=S`, the “activity, negative = inhibition” value was -3.99%.

For the compound `NC(=O)C(=O)N/N=C/c1ccc([N+](=O)[O-])o1`, the Potency is 11.2 µM (active).

On to `C=C1C(=O)C23C(O)C1CCC2[C@]12COC3(O)C(O)C1C(C)(C)CC[C@H]2O` (some centres not stated), for which the Potency was 2.51 µM (active).

Regarding `COc1ccc(COC(=O)c2ccc(Cl)c(S(=O)(=O)N3CCOCC3)c2)cc1F`, the “activity, negative = inhibition” value was -13%.

In the case of `C/C(=N/NC(=O)c1cc(Cl)ccc1O)C12CC3CC(CC(C3)C1)C2`, the “activity, negative = inhibition” value was -5.44%.

For the compound `CCOc1cc(NC(=O)c2ccccn2)c(OCC)cc1NC(=O)c1ccc(OC)cc1`, the “activity, negative = inhibition” value was 4.71%.

For the compound `O=C(CCc1nnc(Cc2ccc3c(c2)OCO3)o1)NCCc1ccccc1Cl`, the “activity, negative = inhibition” value is 1.16%.

With `COc1cc(S(=O)(=O)N2CCN=C2c2ccccc2)ccc1Cl`, the “activity, negative = inhibition” value is 6.16%.

For `Cc1ccc(C(=O)NCCNC(=O)c2cnccn2)cc1`, the “activity, negative = inhibition” value was 7.02%.

`CC(=O)c1ccc(Oc2cc(C)nc(-n3nc(C)cc3C)n2)cc1`: the Potency is 6.31 µM (active).

For the compound `O=C(N/N=C/c1c[nH]c2ccccc12)c1ccccc1O`, the Potency is 6.31 µM (active).

`Cn1c(CC(=O)Nc2ccc(F)cc2)nnc1SCC(=O)NC1CCCCC1`: the “activity, negative = inhibition” value is 1.19%.

Turning to `O=C(NC1CCN(Cc2ccccc2)CC1)c1c(F)cccc1F`, the “activity, negative = inhibition” value was 3.22%.

Turning to `COc1ccccc1CN1CC(C(=O)NCCc2cn[nH]c2)CCC1=O` (configuration not stated), the “activity, negative = inhibition” value is 0.451%.

`O=S(=O)(NC1CCCCC1N1CCC(O)CC1)c1ccc(Cl)cc1` (configuration not stated): the “activity, negative = inhibition” value is -8.83%.

Turning to `Cc1cc(=O)n2[nH]c(-c3cccc(Cl)c3)cc2n1`, the “activity, negative = inhibition” value was 14.2%.

Consider `COCCNC(=O)c1ccc(Cn2c(SCC(=O)NCC3CCCO3)nc3ccc(Br)cc3c2=O)cc1` (configuration not stated), for which the “activity, negative = inhibition” value is -8.04%.

With `C/C(=N\NC(=S)NC(C)C)c1ccc(C(C)(C)C)cc1`, the Potency is 3.98 µM (active).

`Cc1ccn(CC(=O)N2N=C(C(F)F)CC2(O)C(F)F)n1` (configuration not stated): the “activity, negative = inhibition” value is 0.0819%.

For `CC1CCN(C(=S)NC(=O)c2ccccc2Br)CC1`, the Potency is 3.55 µM (active).

For `CCOC(=O)CC1COCCN1C(=O)c1cc(COc2ccc(F)c(F)c2)on1` (configuration not stated), the “activity, negative = inhibition” value is 18.2%.

In the case of `CCC1Oc2ccccc2N(CC(=O)NCCCN2CCN(CC)CC2)C1=O` (configuration not stated), the “activity, negative = inhibition” value is 6.78%.

`Cc1ccc(-n2ncc3c2CCCC3NC(=O)c2cnccn2)cc1C` (configuration not stated): the “activity, negative = inhibition” value was -18.1%.

Regarding `CCc1ccc2c(c1)C1(NN=C(c3ccccc3)S1)C(=O)N2` (configuration not stated), the Potency was 6.31 µM (active).

On to `COc1ccc(-n2c(C)csc2=S)cc1`, for which the “activity, negative = inhibition” value is 2.5%.

Turning to `O=S(=O)(c1ccccc1)c1nc(-c2ccccc2)oc1NCCCN1CCOCC1`, the “activity, negative = inhibition” value was -4.1%.

On to `COc1ccc(-c2cn(-c3ccc(OC)cc3)c(=S)[nH]2)cc1`, for which the Potency was 1.41 µM (active).

As for `CN(C)CCCn1c(=O)n(Cc2ccccc2)c(=O)c2c3c(sc21)CCCCC3`, the “activity, negative = inhibition” value is -8.02%.

As to `COc1ccccc1CN(C)C(=O)c1cc2ccccc2o1`, the “activity, negative = inhibition” value was 23.3%.

On to `CC(=O)N1c2ccc(S(=O)(=O)N3CCC(C(=O)N4CCN(c5ccccc5)CC4)CC3)cc2CC1C` (configuration not stated), for which the “activity, negative = inhibition” value was 4.75%.

For the compound `COc1ccccc1CN1CCN(C(c2ccccc2)c2ccccc2)CC1`, the “activity, negative = inhibition” value was -11.1%.

For the compound `Cc1onc(C(=O)NN)c1C(=O)N1CCN(C(c2ccccc2)c2ccccc2)CC1`, the “activity, negative = inhibition” value was -9.37%.

As to `O=C1CSC(=S)N1/N=C/c1ccc(O)c([N+](=O)[O-])c1`, the “activity, negative = inhibition” value was -0.73%.

Take `Cc1c2c(nc3ccccc13)-c1cccc(=O)n1C2`: the Potency was 8.91 µM (active).

`O=C(Nc1nc(-c2cccnc2)cs1)c1ccccc1F`: the “activity, negative = inhibition” value is 5.72%.

For the compound `O=C(Nc1ccccc1)/C(=C/c1ccc([N+](=O)[O-])cc1)NC(=O)c1ccccc1`, the “activity, negative = inhibition” value is -5.61%.

Take `Cc1ccc(C2=Nc3c(ccc4ccccc34)C(c3ccncc3)=NN2)cc1`: the “activity, negative = inhibition” value is 3.1%.

For the compound `CCOc1ccc(C)cc1S(=O)(=O)NC1CCCCCC1`, the “activity, negative = inhibition” value is 23.3%.

As for `COc1ccc(NC(=O)CN2C(=O)COc3ccc(S(=O)(=O)N4CCOCC4)cc32)c(OC)c1`, the “activity, negative = inhibition” value was 5.17%.

With `CC1CCN(c2ccc(C(=O)Nc3nnc(C4CC4)s3)cc2[N+](=O)[O-])CC1`, the Potency was 17.8 µM (active).

Turning to `CCOc1cc(/C=N/Nc2cc(C)nc3ccc(C)cc23)ccc1O`, the “activity, negative = inhibition” value is 3.8%.

Regarding `COc1cc2ccccc2cc1C(=O)N(CCN(C)C)c1nc2c(F)cccc2s1`, the “activity, negative = inhibition” value is -13.9%.

In the case of `O=C(NCCS(=O)(=O)N1CCN(c2ccccc2F)CC1)c1ccc(Br)o1`, the “activity, negative = inhibition” value is 1.1%.

Consider `COc1ccc(OCC(=O)Nc2ccc(N3CCC(C)CC3)cc2)cc1`, for which the “activity, negative = inhibition” value was -2.59%.

As to `Cc1ccccc1-n1c(C)cc(/C=N/NC(=O)c2ccc(CN3CCOCC3)cc2)c1C`, the activity, negative = inhibition was -2.91% [at 0.365 µM].

For `Nc1nnn(CC(=O)N/N=C/c2ccc(O)cc2)n1`, the “activity, negative = inhibition” value was 1.16%.

Turning to `N#Cc1ccc(C(=O)Nc2nc(-c3cccs3)c(C(=O)C(F)(F)F)s2)cc1`, the Potency was 3.16 µM (active).

Regarding `CCOc1ccc(NC(=O)C2CCN(C(=O)N3CCOc4ccccc43)CC2)cc1`, the “activity, negative = inhibition” value is -5.72%.

Take `O=C(CCCn1c(SCC(=O)c2ccccc2)nc2ccccc2c1=O)NCC1CCCO1` (configuration not stated): the “activity, negative = inhibition” value is -6.43%.

Consider `Cc1occc(=O)c1OCc1c(Cl)cccc1Cl`, for which the “activity, negative = inhibition” value is -24.2%.

Consider `Cc1nnc(NC(=O)C(c2ccccc2)c2ccccc2)s1`, for which the “activity, negative = inhibition” value was 7.09%.

As for `CCN(Cc1ccncc1)C(=O)c1cccc(S(=O)(=O)N2CCOCC2)c1`, the “activity, negative = inhibition” value is -0.785%.
